Measurements taken from PubChem BioAssay.

system: Noggin (protein binding on small-molecule microarray); assay: small molecules binding Noggin protein – biochemical, 635/667 nm fluorescence, primary screen (AID 1095); conditions: 635 nm fluorescence, higher = more signal;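 note: score merges 667 nm feature fluorescence with signal to noise over triplicate slides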

SMILES	composite z-score
CC(C)=NO[C@H](C)c1cn([C@H](CO)Cc2ccccc2)nn1	-0.0003
CCOC(=O)[C@H](CC(C)C)NC(=O)CCC1CC(OC(=O)NCc2cccc3ccccc23)CC2(CCCC(COC(=O)NCCOc3ccccc3)O2)O1 (stereo partly specified)	0.317
O=C1C[C@@H](O)[C@@H](O)[C@@H]2[C@@H]3C(=O)N(C[C@@H]4CCCO4)C(=O)[C@@H]3CC[C@@H]12	0.658
CCOC(=O)[C@H](CC(C)C)NC(=O)CCC1CC(OC(=O)NCc2cccc3ccccc23)CC2(CCCC(COC(=O)NCCc3ccc(Cl)cc3)O2)O1 (stereo partly specified)	0.434
CO[C@H]1COC(=O)CC=C[C@@H](C)[C@H](NS(=O)(=O)c2ccc(C)cc2)COC(=O)CCC[C@@H]1C	0.676
CO[C@H]1COC(=O)[C@H](C)NC(=O)CC=C[C@@H](C)[C@H](OC)COC(=O)[C@@H](OCc2ccccc2)C=C[C@@H]1C	0.941
CCCNC(=O)OC[C@H]1O[C@H](CCON=C(C)CCN2CCCc3nc(C)c(C)cc32)C=C[C@@H]1Oc1ccc(OC)cc1	0.634
C#CCCCON=C1C[C@@H](O)[C@@H](O)[C@@H]2[C@@H]3C(=O)N(CC)C(=O)[C@@H]3CC[C@@H]12	0.167
COC(=O)[C@H](C)NC(=O)CCC1CC(OC(=O)NCc2ccc3c(c2)OCO3)CC2(CCCC(COC(=O)NCC3CCCCC3)O2)O1 (stereo partly specified)	1.1
CO[C@H]1COC(=O)CC=C[C@@H](C)[C@H](OC)COC(=O)[C@@H]2CCCN2C(=O)CC=C[C@@H]1C	1.41
CON=C[C@@H](NS(=O)(=O)c1ccc(C)cc1)[C@H](C)C=CCC(=O)OC	0.26
COc1cccc([C@H]2Oc3ccc(OC)cc3C(=NO[C@H](C)c3cn([C@H](CO)Cc4ccccc4)nn3)[C@@H]2O)c1	0.259
COc1ccc(COC(=O)NN=C2C[C@@H](O)[C@@H](O)[C@@H]3[C@@H]4C(=O)N(c5cccc(Oc6ccccc6)c5)C(=O)[C@@H]4CC[C@@H]23)cc1	-0.516
CO[C@@H]1COC(=O)CC=C[C@H](C)[C@H](OC)COC(=O)[C@H](C)NC(=O)CC=C[C@H]1C	1.83
O=C1C[C@@H](O)[C@@H](O)[C@@H]2[C@@H]3C(=O)N(C[C@@H]4CCCO4)C(=O)[C@@H]3CC[C@H]12	0.394
COC(=O)[C@@H]1CC[C@@H](C)[C@H](c2ccc(Br)cc2)N1	0.255
COC(=O)[C@@H]1CC[C@H](C)[C@@H](c2ccc(C)cc2)N1C(=O)c1ccc(C=NO[C@H](C)c2cn([C@@H]3COC[C@H]3O)nn2)cc1	0.258
Cn1c(=O)n2n(c1=O)[C@H]1[C@H](O)[C@@H]3O[C@@H]3C(=NOCc3ccccc3)[C@H]1CC2	-0.173

SMILES	composite z-score
CCOC(=O)NN=C1C[C@@H](O)[C@@H](O)[C@@H]2[C@@H]3C(=O)N(c4cccc(Oc5ccccc5)c4)C(=O)[C@@H]3CC[C@@H]12	0.918
COC(=O)[C@H](C)NC(=O)CCC1CC(OC(=O)NCc2cccc3ccccc23)CC2(CCCC(COC(=O)NCC(c3ccccc3)c3ccccc3)O2)O1 (stereo partly specified)	0.661
Cc1ccc(S(=O)(=O)n2c3ccccc3c3nnc(C(=O)c4ccccc4)nc32)cc1	0.0828
COC(=O)C=CCCc1coc(C=CCNC(=O)OC)n1	1.37
CON=C1[C@H]2CCn3c(=O)n(-c4ccccc4)c(=O)n3[C@H]2[C@H](O)[C@@H]2O[C@H]12	1.02
CC(C)=CCCC(C)=CCON=C1C[C@@H](O)[C@@H](O)[C@@H]2[C@@H]3C(=O)N(C4CCCCC4)C(=O)[C@@H]3CC[C@@H]12	0.615
O=C1[C@H]2[C@H]3[C@H](O)[C@H](O)CC(=NOC[C@@H](O)COCc4ccco4)[C@H]3CC[C@H]2C(=O)N1C[C@@H]1CCCO1	0.759
O=C(NN=C1C[C@@H](O)[C@@H](O)[C@@H]2[C@@H]3C(=O)N(C[C@@H]4CCCO4)C(=O)[C@@H]3CC[C@@H]12)OCc1ccccc1	0.907
COc1ccc(C#C[C@@H]2C=C[C@H](OC(C)=O)[C@@H](COC(C)=O)O2)cc1	0.622
CC(C)CON=C1C[C@@H](O)[C@@H](O)[C@@H]2[C@@H]3C(=O)N(c4cccc(Oc5ccccc5)c4)C(=O)[C@@H]3CC[C@@H]12	1.02
CCOC(=O)[C@H](CC(C)C)NC(=O)CCC1CC(OC(=O)NCc2cccc3ccccc23)CC2(CCCC(COC(=O)NCc3cccc(C(F)(F)F)c3)O2)O1 (stereo partly specified)	0.582
C#CCCCON=C1C[C@@H](O)[C@@H](O)[C@@H]2[C@@H]3C(=O)N(Cc4ccccc4)C(=O)[C@@H]3CC[C@@H]12	0.224
COc1ccc(O[C@H]2C=C[C@@H](c3ccccc3)O[C@@H]2CON=CC[C@@H]2C=C[C@H](OC(C)=O)[C@@H](COC(C)=O)O2)cc1	0.691
CC(C)(C)N1C(=O)[C@H]2[C@H]3[C@H](O)[C@H](O)CC(=O)[C@H]3CC[C@H]2C1=O	0.344
Cc1cc2c(nc1C)CCCCN2CC(C)ON=C[C@@H](C)[C@H](OCc1ccccc1)C(C)C (stereo partly specified)	-0.913
C#CCCCON=C1C[C@@H](O)[C@@H](O)[C@@H]2[C@@H]3C(=O)N(CCC(=O)OCC)C(=O)[C@@H]3CC[C@H]12	0.4
CCOC(=O)[C@H](CC(C)C)NC(=O)CCC1CC(OC(=O)NCc2cccc3ccccc23)CC2(CCCC(COC(=O)NCCOC)O2)O1 (stereo partly specified)	0.607
COc1ccc(COC(=O)NN=C2C[C@@H](O)[C@@H](O)[C@@H]3[C@@H]4C(=O)N(c5ccc(F)cc5F)C(=O)[C@@H]4CC[C@H]23)cc1	-0.186
